Our source for the outcome and AC50 values is PubChem BioAssay (EPA / NIEHS).

Structures are written as SMILES. Records with an inconclusive call do not appear. Activity calls are given as the source filed them. Rule for the calls, unless noted: active = hit-call score of the fitted dose curve at least 0.9, where 1 is the maximum; inactive = score below 0.9.

For test [1], the target named is Myc proto-oncogene protein (Homo sapiens) (UniProt P01106). Put plainly: ATG_Myc_CIS: Attagene CIS-FACTORIAL HepG2 Assay for human Myelocytomatosis (Myc) Proto-Oncogene Transcription Factor (AID 2282990). The note with it: HepG2, Attagene cis-reporter transcription factor activity; actives raise or lower the signal. The essentials:
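Fluorescence intensity of reporter-specific cDNA fragments, separated by capillary electrophoresis, gives the signal. Transfected HepG2 cells carrying cis-promoter reporter constructs are incubated with compound for 24 h; DMSO serves as baseline.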

Test [2] is described as follows: ATG_NF_kB_CIS: Attagene CIS-FACTORIAL HepG2 Assay for human Nuclear Factor Kappa B (NF-kB) (AID 2282991). The conditions noted are these: HepG2 Attagene cis-factorial NF-kB reporter mRNA; actives raise or lower the signal. The essentials:
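After 24 h compound incubation, transfected HepG2 cells yield total RNA; reporter cDNA is PCR-amplified, end-labelled with 6-FAM, HpaI-digested and analysed on a genetic analyser. Endogenous factor activity, DMSO-referenced bidirectional fit.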

Test [3] in a line: ATG_NRF2_ARE_CIS: Attagene CIS-FACTORIAL HepG2 Assay for human Nuclear Factor Erythroid 2 Related Factor 2 (NFR2) response to Antioxidant Response Elements (ARE) (AID 2282992).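 For AC50: reporter mRNA level measured by RT-PCR and capillary electrophoresis fluorescence.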 The note with it: HepG2 Attagene ARE/NRF2 reporter, transcription factor activity; actives raise or lower the signal. The gist of the method:
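Transient MRTU transfection of HepG2; 24 h compound exposure; TriZol RNA, RT with oligo(dT), PCR, 6-FAM primer extension, HpaI cut, CE. Bidirectional fit vs DMSO.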

A short description of test [4]: ATG_Oct_MLP_CIS: Attagene CIS-FACTORIAL HepG2 Assay for human Octamer-Binding Transcription Factor (Oct) (AID 2282993). The conditions noted are these: HepG2 Attagene cis-factorial Oct reporter, mRNA; actives raise or lower the signal. The essentials: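 Multiplexed cis-reporter assay in human liver HepG2 cells, 24 h incubation. Reporter RNA amplified and labelled, then resolved by capillary electrophoresis; DMSO serves as negative control and baseline.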

The target in test [5] is Cellular tumor antigen p53 (Homo sapiens) (UniProt P04637). Put plainly: ATG_p53_CIS: Attagene CIS-FACTORIAL HepG2 Assay for human p53 Transcription Factor (AID 2282994). The conditions noted are these: HepG2 p53 cis-element reporter, Attagene mRNA; actives raise or lower the signal. The gist of the method:
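HepG2, transient MRTU transfection (cis promoter elements, endogenous TFs); 24 h dosing; RNA isolation, RT-PCR, 6-FAM primer extension, HpaI digest, CE fluorescence; bidirectional fit vs DMSO.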

Test [6] concerns the target human Peroxisome Proliferator-activated Receptor alpha (PPARa), PPARA (gene 5465) (UniProt Q07869). Put plainly: ATG_PPARa_TRANS: Attagene TRANS-FACTORIAL HepG2 Assay for human Peroxisome Proliferator-activated Receptor alpha (PPARa) (AID 2283001; active = hit-call score of the fitted dose curve at least 0.9, where 1 is the maximum). The essentials:
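HepG2 cells transiently transfected with multiplexed GAL4-UAS reporters driven by exogenous chimeric NR-Gal4 proteins; reporter mRNA measured after 24 h dosing. Read-out by RT-PCR, 6-FAM labelling, HpaI digestion and capillary electrophoresis; gain of signal versus DMSO.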

Test [7] has as its target human Peroxisome Proliferator-activated Receptor delta (PPARd), PPARD (gene 5467) (UniProt Q03181). Put plainly: ATG_PPARd_TRANS: Attagene TRANS-FACTORIAL HepG2 Assay for human Peroxisome Proliferator-activated Receptor delta (PPARd) (AID 2283002; active = hit-call score of the fitted dose curve at least 0.9, where 1 is the maximum). The gist of the method: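 Fluorescence from capillary electrophoresis of labelled RT-PCR reporter fragments gives the signal; DMSO sets baseline. Cells: HepG2 transiently carrying GAL4-UAS reporter units plus chimeric nuclear receptor-Gal4 proteins, exposed to chemicals for 24 h.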

Test [8] deals with Nuclear receptor subfamily 1 group I member 2 (Homo sapiens) (UniProt O75469). Put plainly: ATG_PXR_TRANS: Attagene TRANS-FACTORIAL HepG2 Assay for human Pregnane X Receptor (PXR) (AID 2283008; active = hit-call score of the fitted dose curve at least 0.9, where 1 is the maximum). The essentials:
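Read-out is fluorescence of labelled reporter cDNA fragments separated by capillary electrophoresis after RT-PCR and HpaI digestion. Source: HepG2 cells carrying PXR-GAL4/UAS reporter constructs, treated 24 h; activity fitted upward relative to DMSO.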

Test [9] deals with human Retinoic Acid Receptor gamma (RARg), RARG (gene 5916) (UniProt P13631). Put plainly: ATG_RARg_TRANS: Attagene TRANS-FACTORIAL HepG2 Assay for human Retinoic Acid Receptor gamma (RARg) (AID 2283009; active = hit-call score of the fitted dose curve at least 0.9, where 1 is the maximum). The gist of the method:
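HepG2 transiently transfected with GAL4-UAS reporter units and chimeric NR-Gal4 constructs; 24 h compound exposure. Reporter mRNA quantified by RT-PCR, FAM labeling, HpaI digestion and capillary electrophoresis; gain-of-signal versus DMSO.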

The target of test [10] is human RAR-related Orphan Receptor gamma (RORg), RORC (gene 6097) (UniProt P51449). Put plainly: ATG_RORg_TRANS: Attagene TRANS-FACTORIAL HepG2 Assay for human RAR-related Orphan Receptor gamma (RORg) (AID 2283011; active = hit-call score of the fitted dose curve at least 0.9, where 1 is the maximum). The gist of the method:
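Readout: reporter transcript induction (RT-PCR, fluorescent primer extension, capillary electrophoresis) after 24 h compound exposure of transiently transfected HepG2 cells carrying a RORg-Gal4 chimera and GAL4-UAS reporters; DMSO served as baseline, with increasing signal fitted.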

Test [11] in a line: BSK_3C_uPAR: BioMAP Diversity Plus: 3C Assay for Urokinase-type plasminogen activator receptor (uPAR) Biomarker Activity (AID 2282998). The note with it: BioMAP 3C HUVEC, uPAR biomarker ELISA; actives raise or lower the signal. The essentials:
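Dose primary human umbilical vein endothelial cells, incubate 24 h, measure cell-surface uPAR by ELISA, then fit the signal in both directions against the DMSO negative control.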

Test [12] is described as follows: BSK_3C_VCAM1: BioMAP Diversity Plus: 3C Assay for Vascular cell adhesion molecule 1 (VCAM1) Biomarker Activity (AID 2282999). The note with it: BioMAP 3C HUVEC, VCAM1 ELISA, cytokine-stimulated; actives raise or lower the signal. The essentials: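 Human umbilical vein endothelial cells (3C system), biomarker read by ELISA 24 h after dosing; bidirectional fit against DMSO baseline. Cytotoxicity tracked by SRB total-protein staining in parallel cultures at biomarker time.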
On the technique in general: An ELISA detects its analyte on a solid surface through an enzyme-linked reagent.

A short description of test [13]: BSK_4H_Eotaxin3: BioMAP Diversity Plus: 4H Assay for Eotaxin 3 Biomarker Activity (AID 2283000). The note with it: primary human endothelial cells (HUVEC); actives raise or lower the signal. The essentials: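 HUVEC, 24 h post-dose, ELISA for Eotaxin-3/CCL26. Gain or loss of signal fitted bidirectionally vs DMSO baseline.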
Read-out in test [14]: Intercellular Adhesion Molecule 1 (ICAM1), ICAM1 (gene 3383)
Put plainly: BSK_3C_ICAM1: BioMAP Diversity Plus: 3C Assay for Intercellular Adhesion Molecule 1 (ICAM1) Biomarker Activity (AID 2283003). The note with it: primary human endothelial cells (HUVEC); actives raise or lower the signal. The essentials:
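HUVEC primary cells stimulated under 3C conditions; ICAM1 measured by ELISA 24 h after compound dosing. Curves fitted bidirectionally against the DMSO baseline. Overt cytotoxicity checked by SRB staining of parallel cultures.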

Test [15] in a line: BSK_3C_Proliferation: Cell Proliferation Assessment in the BioMAP Diversity Plus: 3C Assay (AID 2283006).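 Note: potency may reflect either rise or fall in cell number versus DMSO.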 The note with it: primary human endothelial cells (HUVEC). The essentials: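 Subconfluent HUVEC (3C system) cultured with chemical; relative cell number read at 48 h by sulforhodamine B total-protein staining (0.1% SRB after 10% TCA fixation, 560 nm). Bidirectional fit relative to DMSO.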

Test [16] has as its target human RAR-related Orphan Receptor beta (RORb), RORB (gene 6096) (UniProt Q92753). Put plainly: ATG_RORb_TRANS: Attagene TRANS-FACTORIAL HepG2 Assay for human RAR-related Orphan Receptor beta (RORb) (AID 2283010; active = hit-call score of the fitted dose curve at least 0.9, where 1 is the maximum). The gist of the method: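 HepG2 cells transiently transfected with GAL4-UAS reporter units expressing chimeric NR-Gal4 protein; reporter mRNA measured 24 h after dosing by RT-PCR, 6-FAM labelling and capillary electrophoresis. Gain-of-signal fitted relative to DMSO baseline.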

Test [17] concerns the target Peroxisome proliferator-activated receptor gamma (Homo sapiens) (UniProt P37231). Put plainly: ATG_PPARg_TRANS: Attagene TRANS-FACTORIAL HepG2 Assay for human Peroxisome Proliferator-activated Receptor-gamma (PPARg) (AID 2283007; active = hit-call score of the fitted dose curve at least 0.9, where 1 is the maximum). The essentials: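 Liver-derived HepG2 cells expressing an exogenous NR-Gal4 chimera alongside GAL4-UAS reporter genes; 24 h exposure. Fluorescence of reporter RT-PCR products, separated by capillary electrophoresis, gives mRNA induction relative to DMSO.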

The target of test [18] is human Retinoic Acid Receptor beta (RARb), RARB (gene 5915) (UniProt P10826). Put plainly: ATG_RARb_TRANS: Attagene TRANS-FACTORIAL HepG2 Assay for human Retinoic Acid Receptor beta (AID 2283004; active = hit-call score of the fitted dose curve at least 0.9, where 1 is the maximum). The essentials:
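HepG2 cells transiently transfected with multiplexed GAL4-UAS reporter units expressing chimeric NR–Gal4 fusions; 24 h compound exposure. Reporter mRNA quantified by RT-PCR, 6-FAM labelling, HpaI digestion and capillary electrophoresis; gain-of-signal fitted against DMSO baseline.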

The target of test [19] is Retinoic acid receptor alpha (Homo sapiens) (UniProt P10276). Put plainly: ATG_RARa_TRANS: Attagene TRANS-FACTORIAL HepG2 Assay for human Retinoic Acid Receptor alpha (RARa) (AID 2283005; active = hit-call score of the fitted dose curve at least 0.9, where 1 is the maximum). The essentials:
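HepG2 transiently transfected with multiplex GAL4-UAS reporter units including a human RARa–GAL4 chimera; 24 h compound exposure. Reporter mRNA quantified by RT-PCR, 6-FAM labeling and capillary electrophoresis; gain of signal versus DMSO.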

Sequence of Nuclear receptor subfamily 1 group I member 2 (Homo sapiens) (O75469 whole entry, looked up, the tested form may be a part): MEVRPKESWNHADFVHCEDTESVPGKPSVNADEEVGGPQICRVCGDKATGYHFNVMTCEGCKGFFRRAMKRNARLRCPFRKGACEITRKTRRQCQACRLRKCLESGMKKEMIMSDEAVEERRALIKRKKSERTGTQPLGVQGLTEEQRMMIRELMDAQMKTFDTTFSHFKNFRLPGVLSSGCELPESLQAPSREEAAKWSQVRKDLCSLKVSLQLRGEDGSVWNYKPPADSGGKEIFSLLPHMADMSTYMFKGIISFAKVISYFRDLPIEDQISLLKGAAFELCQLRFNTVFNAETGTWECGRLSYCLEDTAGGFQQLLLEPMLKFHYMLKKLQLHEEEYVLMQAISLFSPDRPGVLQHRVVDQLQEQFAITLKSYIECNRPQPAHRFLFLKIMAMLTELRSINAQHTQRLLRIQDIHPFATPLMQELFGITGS
Sequence of human RAR-related Orphan Receptor beta (RORb), RORB (gene 6096) (Q92753 whole entry, looked up, the tested form may be a part): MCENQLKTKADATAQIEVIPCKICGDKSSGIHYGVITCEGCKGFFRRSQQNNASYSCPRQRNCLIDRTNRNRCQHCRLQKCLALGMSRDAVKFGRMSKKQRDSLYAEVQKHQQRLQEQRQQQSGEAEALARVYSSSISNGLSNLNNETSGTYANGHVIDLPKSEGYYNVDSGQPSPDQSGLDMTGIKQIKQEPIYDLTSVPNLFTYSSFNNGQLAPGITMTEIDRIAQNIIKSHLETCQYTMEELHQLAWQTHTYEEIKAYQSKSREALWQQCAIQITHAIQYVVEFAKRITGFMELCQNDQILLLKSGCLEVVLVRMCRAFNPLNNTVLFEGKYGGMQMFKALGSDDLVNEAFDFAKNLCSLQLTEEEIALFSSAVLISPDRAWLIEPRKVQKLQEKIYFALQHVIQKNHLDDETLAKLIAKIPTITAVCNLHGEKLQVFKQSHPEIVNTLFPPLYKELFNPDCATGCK
Sequence of human Peroxisome Proliferator-activated Receptor delta (PPARd), PPARD (gene 5467) (Q03181 whole entry, looked up, the tested form may be a part): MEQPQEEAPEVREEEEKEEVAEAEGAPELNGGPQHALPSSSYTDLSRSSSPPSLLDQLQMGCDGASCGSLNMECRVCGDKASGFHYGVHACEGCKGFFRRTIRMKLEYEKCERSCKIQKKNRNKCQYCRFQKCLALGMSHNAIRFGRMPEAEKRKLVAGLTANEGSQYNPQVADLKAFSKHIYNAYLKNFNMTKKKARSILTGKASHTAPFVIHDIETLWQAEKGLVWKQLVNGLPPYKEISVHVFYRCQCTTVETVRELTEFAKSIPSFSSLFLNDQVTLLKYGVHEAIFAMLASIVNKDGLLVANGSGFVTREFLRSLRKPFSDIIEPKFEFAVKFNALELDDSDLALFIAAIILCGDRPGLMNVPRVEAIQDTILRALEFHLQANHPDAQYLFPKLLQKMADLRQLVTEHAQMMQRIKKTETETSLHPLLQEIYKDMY
Sequence of Cellular tumor antigen p53 (Homo sapiens) (P04637 whole entry, looked up): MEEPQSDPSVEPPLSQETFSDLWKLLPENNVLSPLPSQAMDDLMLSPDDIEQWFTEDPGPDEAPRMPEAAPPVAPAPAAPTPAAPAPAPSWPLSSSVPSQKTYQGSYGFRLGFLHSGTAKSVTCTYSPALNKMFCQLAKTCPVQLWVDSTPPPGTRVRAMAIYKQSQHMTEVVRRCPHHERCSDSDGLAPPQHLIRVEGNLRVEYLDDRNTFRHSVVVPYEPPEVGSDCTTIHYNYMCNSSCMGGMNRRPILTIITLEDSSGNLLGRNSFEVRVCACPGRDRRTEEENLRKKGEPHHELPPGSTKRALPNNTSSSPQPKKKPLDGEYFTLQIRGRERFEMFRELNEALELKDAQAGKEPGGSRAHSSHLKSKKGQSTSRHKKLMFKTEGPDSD
Sequence of human Peroxisome Proliferator-activated Receptor alpha (PPARa), PPARA (gene 5465) (Q07869 whole entry, looked up, the tested form may be a part): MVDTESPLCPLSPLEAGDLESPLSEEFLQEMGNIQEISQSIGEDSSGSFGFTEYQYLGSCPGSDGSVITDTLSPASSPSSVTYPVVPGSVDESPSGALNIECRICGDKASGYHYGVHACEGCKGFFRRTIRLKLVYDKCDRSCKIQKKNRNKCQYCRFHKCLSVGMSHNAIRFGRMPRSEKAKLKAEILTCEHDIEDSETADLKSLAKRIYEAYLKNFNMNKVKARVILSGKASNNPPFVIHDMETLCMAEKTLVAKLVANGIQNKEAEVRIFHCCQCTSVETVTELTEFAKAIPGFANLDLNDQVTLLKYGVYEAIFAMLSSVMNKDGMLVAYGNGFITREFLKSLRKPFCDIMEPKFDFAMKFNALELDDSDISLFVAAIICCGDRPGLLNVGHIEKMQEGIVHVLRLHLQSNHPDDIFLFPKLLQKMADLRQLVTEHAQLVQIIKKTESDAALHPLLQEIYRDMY
Sequence of human RAR-related Orphan Receptor gamma (RORg), RORC (gene 6097) (P51449 whole entry, looked up, the tested form may be a part): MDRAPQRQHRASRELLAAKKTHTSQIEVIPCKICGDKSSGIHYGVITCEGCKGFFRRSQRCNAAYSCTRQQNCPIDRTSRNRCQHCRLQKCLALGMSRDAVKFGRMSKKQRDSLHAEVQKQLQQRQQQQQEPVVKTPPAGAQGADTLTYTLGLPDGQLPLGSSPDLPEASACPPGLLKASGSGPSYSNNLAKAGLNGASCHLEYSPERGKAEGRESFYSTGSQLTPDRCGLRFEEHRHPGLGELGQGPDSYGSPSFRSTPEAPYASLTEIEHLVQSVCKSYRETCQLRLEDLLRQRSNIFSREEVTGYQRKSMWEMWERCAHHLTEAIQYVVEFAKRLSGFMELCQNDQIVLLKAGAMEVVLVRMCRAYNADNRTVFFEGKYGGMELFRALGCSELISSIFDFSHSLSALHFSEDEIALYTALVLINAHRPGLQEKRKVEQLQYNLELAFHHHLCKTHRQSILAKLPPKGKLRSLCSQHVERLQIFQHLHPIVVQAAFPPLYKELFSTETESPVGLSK
Sequence of Myc proto-oncogene protein (Homo sapiens) (P01106 whole entry, looked up, the tested form may be a part): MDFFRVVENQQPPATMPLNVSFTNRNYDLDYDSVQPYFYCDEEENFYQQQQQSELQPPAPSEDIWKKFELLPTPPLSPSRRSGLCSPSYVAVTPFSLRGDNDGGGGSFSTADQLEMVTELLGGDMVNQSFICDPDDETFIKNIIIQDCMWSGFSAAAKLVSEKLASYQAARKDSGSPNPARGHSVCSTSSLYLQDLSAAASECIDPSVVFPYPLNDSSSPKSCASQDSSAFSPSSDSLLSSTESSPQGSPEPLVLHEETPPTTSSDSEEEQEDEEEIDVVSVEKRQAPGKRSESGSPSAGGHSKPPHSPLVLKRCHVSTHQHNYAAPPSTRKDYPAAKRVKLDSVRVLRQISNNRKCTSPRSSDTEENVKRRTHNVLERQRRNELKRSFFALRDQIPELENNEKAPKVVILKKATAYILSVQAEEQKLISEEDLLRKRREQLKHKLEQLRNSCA
Sequence of Peroxisome proliferator-activated receptor gamma (Homo sapiens) (P37231 whole entry, looked up, the tested form may be a part): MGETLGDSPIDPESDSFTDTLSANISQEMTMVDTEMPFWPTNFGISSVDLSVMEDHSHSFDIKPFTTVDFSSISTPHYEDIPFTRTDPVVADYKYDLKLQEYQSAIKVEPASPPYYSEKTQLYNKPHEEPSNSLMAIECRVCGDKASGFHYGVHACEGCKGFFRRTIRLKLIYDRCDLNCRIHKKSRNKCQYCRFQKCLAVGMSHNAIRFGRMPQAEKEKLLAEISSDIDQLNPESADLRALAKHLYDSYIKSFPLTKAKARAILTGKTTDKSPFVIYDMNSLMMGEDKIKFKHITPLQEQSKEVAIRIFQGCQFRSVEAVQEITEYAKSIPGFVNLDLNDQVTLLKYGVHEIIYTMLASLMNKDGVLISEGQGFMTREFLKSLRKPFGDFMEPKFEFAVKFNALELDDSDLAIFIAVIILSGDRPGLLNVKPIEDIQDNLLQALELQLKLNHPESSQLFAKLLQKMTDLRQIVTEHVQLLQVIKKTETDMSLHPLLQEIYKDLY
Sequence of human Retinoic Acid Receptor beta (RARb), RARB (gene 5915) (P10826 whole entry, looked up, the tested form may be a part): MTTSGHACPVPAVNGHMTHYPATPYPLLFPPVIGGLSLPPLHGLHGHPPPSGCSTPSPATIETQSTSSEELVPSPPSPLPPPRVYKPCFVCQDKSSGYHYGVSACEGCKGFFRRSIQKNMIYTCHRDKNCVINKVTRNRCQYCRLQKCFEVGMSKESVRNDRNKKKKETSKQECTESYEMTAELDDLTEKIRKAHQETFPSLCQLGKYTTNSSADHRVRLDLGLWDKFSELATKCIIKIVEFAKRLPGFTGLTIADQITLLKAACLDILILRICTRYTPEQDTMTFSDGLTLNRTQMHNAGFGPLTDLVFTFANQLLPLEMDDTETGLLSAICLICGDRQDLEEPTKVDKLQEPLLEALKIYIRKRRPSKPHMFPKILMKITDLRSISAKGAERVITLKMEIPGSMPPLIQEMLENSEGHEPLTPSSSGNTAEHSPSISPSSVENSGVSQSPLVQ
Sequence of human Retinoic Acid Receptor gamma (RARg), RARG (gene 5916) (P13631 whole entry, looked up, the tested form may be a part): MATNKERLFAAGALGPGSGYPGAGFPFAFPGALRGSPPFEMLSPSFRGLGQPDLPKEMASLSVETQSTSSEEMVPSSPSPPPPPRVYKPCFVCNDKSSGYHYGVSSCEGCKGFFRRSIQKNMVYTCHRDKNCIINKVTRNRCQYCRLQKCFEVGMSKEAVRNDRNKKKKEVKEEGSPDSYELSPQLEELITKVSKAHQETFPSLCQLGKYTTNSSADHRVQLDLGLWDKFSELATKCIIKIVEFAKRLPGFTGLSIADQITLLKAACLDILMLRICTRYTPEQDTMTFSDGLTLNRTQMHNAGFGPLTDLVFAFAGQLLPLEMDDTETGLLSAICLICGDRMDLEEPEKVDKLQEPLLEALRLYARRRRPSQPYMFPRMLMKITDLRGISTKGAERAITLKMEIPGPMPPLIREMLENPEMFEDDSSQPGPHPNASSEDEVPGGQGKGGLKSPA

For the compound `[Cl][Nd]([Cl])[Cl]`, the compound was called inactive in test [1], in test [2], in test [3], in test [4], in [5] and in test [6]. Also, the result in test [7], in [8], in test [9] and in test [10] was inactive.
A word on the AC50: it is the concentration giving half of the maximal activity seen. As for `COCc1c(C(C)C)nc(C(C)C)c(/C=C/[C@@H](O)C[C@@H](O)CC(=O)O)c1-c1ccc(F)cc1`, the compound was classed as inactive in [1], in [3], in test [4], in test [5], in test [12] and in [6]. Besides, the call in [7] and in test [14] was inactive. Besides, the AC50 in test [11] is 0.0342 µM (active); in test [13], 0.0266 µM (active); in test [15], 0.039 µM (active); in test [8], 1.76 µM (active).
`CCCCCCOC(=O)C(C)CC` (centres undefined): the compound was called inactive in [1], in [3], in test [5], in test [8] and in test [16].
In the case of `O=C(O)CCCCCCCCCC(=O)O`, the compound was classed as inactive in test [1], in test [3], in [4], in [5], in test [6] and in [17]. Besides, the compound was called inactive in test [8] and in test [16].
Take `CCOC(=O)c1ccc(N(C)C)cc1`: the outcome in test [1], in [3], in test [4], in [6], in test [17] and in test [10] was inactive. Moreover, in test [8], the AC50 was 27.5 µM (active).
Regarding `C[Si](C)(C)O[Si](O)(O)O`, the compound was classed as inactive in test [1], in test [3], in test [4], in test [6], in test [7] and in [18]. For the same compound, the outcome in test [8], in [9] and in [10] was inactive.
Regarding `O=c1[nH]c(=O)c2[nH]c(=O)[nH]c2[nH]1`, the compound was called inactive in test [1], in test [2], in test [3], in [5], in test [6] and in test [7]. In addition, the outcome in test [18], in test [16] and in test [10] was inactive.
For the compound `CCCCCCCCCCCSCC(=O)O`, the call in test [1], in [2], in test [3], in test [5], in [19] and in test [8] was inactive. In addition, the AC50 in test [4] is 79.2 µM (active); in test [7] it was 7.11 µM (active); in test [17], 9.6 µM (active).
As to `O=C1CCC(=O)N1Cl`, the call in test [1], in test [2], in test [3], in test [4], in test [7] and in [8] was inactive.
For `C=C(C)[C@@H]1CCC2=CCC[C@@H](C)[C@]2(C)C1`, the compound was classed as inactive in [1], in [5] and in test [17]. Moreover, the half-maximal activity concentration (AC50) in test [3] was 87.3 µM (active); in test [8], 2.72 µM (active).
Take `CCCCCCC1(C)CCC(=O)O1` (centres undefined): the call in [1], in test [2], in test [3], in test [4], in [5] and in test [6] was inactive. Besides, the result in test [17] and in [10] was inactive. The AC50 in test [8] was 33.2 µM (active).
